PME-1 primary = PME-1 (human) inhibition. Q9Y570. recombinant PME-1, FP-Rh probe fluorescence polarization. inhibition, % at 5.9 µM. hit rate 0.53% among 320,000;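 active = inhibition above the campaign mean of all compounds plus 3 SD, cut at about 26% in these data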;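 also: competitive labeling of PME-1 active site by serine hydrolase directed probe; 0% = PME-1 with DMSO and 100% = wells lacking PME-1 enzyme; inhibitors block probe labeling so polarization falls and inhibition rises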
Target sequence (Q9Y570 whole entry, looked up): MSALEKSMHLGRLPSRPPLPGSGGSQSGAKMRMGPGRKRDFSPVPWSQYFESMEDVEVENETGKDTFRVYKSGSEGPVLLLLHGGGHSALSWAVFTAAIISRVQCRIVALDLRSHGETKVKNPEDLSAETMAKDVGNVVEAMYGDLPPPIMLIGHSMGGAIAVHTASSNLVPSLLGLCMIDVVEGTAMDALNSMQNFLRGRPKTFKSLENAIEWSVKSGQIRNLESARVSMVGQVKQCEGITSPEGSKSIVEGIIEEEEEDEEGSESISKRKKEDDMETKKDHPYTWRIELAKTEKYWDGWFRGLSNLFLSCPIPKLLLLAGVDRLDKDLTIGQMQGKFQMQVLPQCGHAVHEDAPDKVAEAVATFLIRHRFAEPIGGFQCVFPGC
PAD4 inh = inhibitors of human PAD4. Q9UM07. recombinant PAD4, RCA probe fluorescence polarization. inhibition, % at 6.36 µM. hit rate 0.41% among 330,000;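 active = percent inhibition above a cutoff equal to the mean of all tested compounds plus 3 SD, cut at about 15% in these data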;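 also: 0% = PAD4 with RCA probe and DMSO and 100% = probe without PAD4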
Fam108B counter = Fam108B inhibition, counter-screen for RBBP9 inhibitors. recombinant Fam108B, FP-Rh probe fluorescence polarization. inhibition, % at 9.51 µM. hit rate 0.33% among 300,000. AID 1947;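 active = inhibition above the screen mean inhibition plus 3 SD, computed separately per campaign, cut at about 18% in these data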;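 also: inhibitors lower polarization as less probe binds the enzyme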
GSTO1 counter = blocks human GSTO1 in RBBP9 counter-screen; P78417; recombinant GSTO1, activity-based probe fluorescence polarization; inhibition, % at 5.96 µM; hit rate 1.1% among 300,000; AID 1974;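 active = inhibition above the campaign mean inhibition plus 3 SD, cut at about 35% in these data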;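 also: 0% = GSTO1-1 with DMSO and 100% = wells lacking GSTO1-1 enzyme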
LYPLA1 counter = blocks human lysophospholipase 1, a PME1 counter-screen. O75608. AID 2174. inhibition, % at 5.9 µM. hit rate 0.16% among 320,000. recombinant LYPLA1, FP-Rh probe fluorescence polarization;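 active = inhibition above the mean of all tested compounds plus 3 SD, set per campaign, cut at about 14% in these data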;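 also: inhibitors block serine hydrolase probe labeling of LYPLA1 so polarization falls; 0% = enzyme with DMSO and 100% = wells lacking LYPLA1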
LYPLA2 counter = blocks human lysophospholipase 2, a PME1 counter-screen. O95372. recombinant LYPLA2, FP-Rh probe fluorescence polarization. inhibition, % at 5.9 µM. hit rate 0.38% among 320,000;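 active = inhibition above the screen-wide mean plus 3 SD, limit set per campaign, cut at about 26% in these data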;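 also: 0% = LYPLA2 with DMSO and 100% = wells lacking LYPLA2 enzyme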
Target sequence (O95372 whole entry, looked up): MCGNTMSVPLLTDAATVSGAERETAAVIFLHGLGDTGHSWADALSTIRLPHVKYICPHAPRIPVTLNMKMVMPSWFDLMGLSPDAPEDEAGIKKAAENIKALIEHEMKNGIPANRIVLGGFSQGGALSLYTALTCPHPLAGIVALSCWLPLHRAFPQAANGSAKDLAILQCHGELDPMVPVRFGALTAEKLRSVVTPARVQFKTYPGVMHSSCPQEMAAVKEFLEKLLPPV
GSTO1 inh conf = GSTO1 (human) inhibition, confirmation. shares compounds with GSTO1 counter. recombinant GSTO1, probe fluorescence polarization. inhibition, % at 5.96 µM. hit rate 54% among 2,400;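 active = inhibition above the primary screen's cutoff, its mean inhibition plus 3 SD, cut at about 35% in these data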;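 also: loss of polarization as inhibitors block binding of rhodamine sulfonate ester activity probe; 0% = GSTO1 with DMSO and 100% = wells lacking GSTO1 enzyme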
Active calls of the source: *. Sampled rows, rich in hits. Any-hit rate of the full collection: about 1.7%.

For CC/C(=N/NC(=O)c1ccc(Br)cc1)c1ccc(OCCN2CCOCC2)cc1 the results were PME-1 primary 4, PAD4 inh -2, Fam108B counter 1, GSTO1 counter -2, LYPLA1 counter -1 and LYPLA2 counter 11.
`CSc1nncc(/C(C)=N\Nc2ccccc2)n1` gave PME-1 primary 1, PAD4 inh -7, Fam108B counter 1, GSTO1 counter 38*, LYPLA1 counter -1, LYPLA2 counter 0 and GSTO1 inh conf 6.
Screening O=[N+]([O-])c1ccc2[nH]c(O)c(N=NC(=S)NCC3CCCO3)c2c1 (centres undefined) returned PME-1 primary 4, PAD4 inh -3, Fam108B counter -3, GSTO1 counter 40*, LYPLA1 counter 2, LYPLA2 counter 4 and GSTO1 inh conf 45*.
Screening CC(C)(CNC(=O)c1cccc(F)c1)CNC(=O)c1cccc(F)c1 returned PME-1 primary -1, PAD4 inh -3, Fam108B counter 2, GSTO1 counter 2, LYPLA1 counter 0 and LYPLA2 counter -3.
For CC(SCC(=O)Nc1ccccc1Br)c1nc2ccccc2c(=O)[nH]1 (centres undefined) the results were PAD4 inh 0.
N/C(=N/OC(=O)c1cccc([N+](=O)[O-])c1)c1cccc([N+](=O)[O-])c1 was read as PME-1 primary 3, PAD4 inh -3, Fam108B counter -2, GSTO1 counter -3, LYPLA1 counter 2 and LYPLA2 counter 4.
Screening COc1ccc(N/N=C(C)/C(=N/O)C(=O)Nc2ccccc2)cc1 returned PME-1 primary 0, PAD4 inh -3, Fam108B counter -1, GSTO1 counter 40*, LYPLA1 counter -3, LYPLA2 counter -5 and GSTO1 inh conf 15.
For NC(=O)c1cc(N)ccc1N1CCCC1 the results were PME-1 primary 0, PAD4 inh -5, Fam108B counter 4, GSTO1 counter 51*, LYPLA1 counter 2, LYPLA2 counter 9 and GSTO1 inh conf 5.
For O=S(=O)(c1ccccc1)[C@@]1(c2ccc(Br)cc2)C[C@@H]2ON=C(c3ccccc3)[C@@H]2C1 the results were PME-1 primary 10, PAD4 inh 1, Fam108B counter 0, GSTO1 counter -2, LYPLA1 counter -5 and LYPLA2 counter -5.
`CCCN(C(=O)Cn1ncc2c(=O)oc3ccccc3c21)c1cccc(C)c1` gave PME-1 primary 4, PAD4 inh 1, Fam108B counter 0, GSTO1 counter 3, LYPLA1 counter -4 and LYPLA2 counter 6.
For O=[N+]([O-])c1ccc2[nH]c(O)c(N=NC(=S)Nc3cccnc3)c2c1 the results were PME-1 primary 5, PAD4 inh -4, Fam108B counter 5, GSTO1 counter 42*, LYPLA1 counter 1, LYPLA2 counter -7 and GSTO1 inh conf 65*.
Screening O=C(Nc1ccc(NC(=O)c2sc3ccccc3c2Cl)cc1)c1ccco1 returned PME-1 primary 0, PAD4 inh 2, Fam108B counter -7, GSTO1 counter -1, LYPLA1 counter -1 and LYPLA2 counter -13.
O=C1NC(=O)C(c2ccccc2[N+](=O)[O-])=C1Nc1ccc(O)c(Cl)c1 was read as PME-1 primary 6, PAD4 inh 46*, Fam108B counter 16, GSTO1 counter 64*, LYPLA1 counter -2, LYPLA2 counter 2 and GSTO1 inh conf 49*.
CCOC(=O)Cc1csc(NC(=O)NC2(C(F)(F)F)Oc3cc(Cl)c(Cl)cc3O2)n1 was read as PME-1 primary -4, PAD4 inh -4, Fam108B counter -1, GSTO1 counter 44*, LYPLA1 counter -2, LYPLA2 counter -2 and GSTO1 inh conf 8.
For O=C(NCc1ccc2c(c1)OCO2)c1cccc(C(=O)NCc2ccc3c(c2)OCO3)c1 the results were PME-1 primary -4, PAD4 inh -2, Fam108B counter -1, GSTO1 counter 1, LYPLA1 counter -4 and LYPLA2 counter 5.
CCOC(=O)N1CCN(C2=C(NS(=O)(=O)c3ccccc3)C(=O)c3ccccc3C2=O)CC1 was read as PME-1 primary 3, PAD4 inh -7, Fam108B counter 3, GSTO1 counter 12, LYPLA1 counter 2 and LYPLA2 counter 0.
`Cc1ccccc1NC(=O)Cn1nnc2sc3c(c2c1=O)CC(C)(C)OC3` gave PME-1 primary -2, PAD4 inh 3, Fam108B counter 1, GSTO1 counter 6, LYPLA1 counter -2 and LYPLA2 counter 22.
`CC(=O)N(C1=C(N)C(=O)c2ccccc2C1=O)c1ccccc1` gave PME-1 primary 3, PAD4 inh 1, Fam108B counter -2, GSTO1 counter 59*, LYPLA1 counter 2, LYPLA2 counter 4 and GSTO1 inh conf 27.
C[C@@H](NC(=O)c1nc[nH]c1C(=O)N[C@@H](CCCCNC(=O)OC(C)(C)C)C(=O)OC(C)(C)C)c1ccccc1 was read as PME-1 primary 2, PAD4 inh 1, Fam108B counter -2, GSTO1 counter 3, LYPLA1 counter -2 and LYPLA2 counter 1.
CCC(=O)OC1(C)C(=O)C=C2C=C(c3ccsc3)OC=C2C1=O (centres undefined) was read as PME-1 primary 3, PAD4 inh -14, Fam108B counter 6, GSTO1 counter 40*, LYPLA1 counter 0, LYPLA2 counter 2 and GSTO1 inh conf 26.
Cc1ccc(S(=O)(=O)NC(C)(C)C)cc1C(=O)OC(C)C(=O)NC1CC1 (centres undefined) was read as PME-1 primary -2, PAD4 inh 0, Fam108B counter -1, GSTO1 counter 5, LYPLA1 counter -1 and LYPLA2 counter -4.
COC(=O)c1cccc(N(CC(=O)NC2CCCCC2)C(=O)CNC(=O)c2cccs2)c1 was read as PME-1 primary -3, PAD4 inh 0, Fam108B counter 2, GSTO1 counter 4, LYPLA1 counter 0 and LYPLA2 counter 6.
`O=C(NCc1ccco1)c1cc(-c2cccnc2)nc2ccccc12` gave PME-1 primary 4, PAD4 inh 1, Fam108B counter -2, GSTO1 counter 38*, LYPLA1 counter 4, LYPLA2 counter 7 and GSTO1 inh conf 5.
`COC(=O)C1=C(C)N(CC2CCCO2)C(=O)/C1=C\c1ccc(O)cc1` (centres undefined) gave PME-1 primary -10, PAD4 inh -4, Fam108B counter -2, GSTO1 counter 43*, LYPLA1 counter -1, LYPLA2 counter -2 and GSTO1 inh conf 1.
For CCc1nnc(NC(=O)CN2C(=O)N(C)C3(CCCCC3)C2=O)s1 the results were PME-1 primary 2, PAD4 inh 0, LYPLA1 counter 0 and LYPLA2 counter 2.
`C#CCOCCOCCOCCNc1nc(N2CCN(C(=O)Cn3cc(CCCCN)nn3)CC2)nc(N2CCN(C(=O)[C@H](CCCCN)n3cc(CCCC)nn3)CC2)n1` gave PME-1 primary 2, PAD4 inh -2, Fam108B counter 4, GSTO1 counter 60*, LYPLA1 counter 2, LYPLA2 counter 5 and GSTO1 inh conf 2.

Screening data: PubChem BioAssay, The Scripps Research Institute Molecular Screening Center
